Results reported in the supplement of paper PMC10849652.
Targets with a hit are over-represented here; the source holds about 7,900 in all. About 0.6% of all pairs of compound and target were hits. A number with no mark means an inactive call.

How the values were obtained:
Test in all cases: log2 fold change, soluble protein after heating vs DMSO (PISA); higher = thermal stabilisation; K562 cells, 10 uM, 30 min; active = over 0.2 and 3.5 SD of the protein, either way, in both replicates (recomputed)
[1] = compound: Cc1ccc(NC(=O)c2ccc(CN3CC[C@H](N(C)C)C3)c(C(F)(F)F)c2)cc1Nc1nccc(-c2cncnc2)n1 [bafetinib]
In short: (§1)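 Quantification of soluble protein used TMTpro 16plex LC-MS/MS, with channel sums equalised. Samples were the supernatant after 21,000xg for 90 min of pooled aliquots from K562 cells (2×10^6 cells/mL) treated with 10 μM compound for 30 min, heated for 3 min over 48°C-58°C, and extracted in PBS with 0.5% NP-40 at 4°C. Values, from duplicates, describe thermal stability against control samples on a log2 fold-change scale.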

[2] = compound: Cc1cccc(CC(=O)N2CCc3c2ccc(-c2cn(C)c4ncnc(N)c24)c3F)n1
In short: as §1

[3] = compound: Cc1cn(-c2cc(NC(=O)c3ccc(C)c(Nc4nccc(-c5cccnc5)n4)c3)cc(C(F)(F)F)c2)cn1 [nilotinib]
In short: as §1

[4] = compound: Cc1nc(Nc2n[nH]c3c2CN(C(=O)N[C@H](CN(C)C)c2ccccc2)C3(C)C)c2sccc2n1
In short: as §1

[5] = compound: Cc1nc(Nc2ncc(C(=O)Nc3c(C)cccc3Cl)s2)cc(N2CCN(CCO)CC2)n1 [dasatinib]
In short: as §1

[6] = compound: Cc1ncc(-c2ccnc(Nc3ccc(S(C)(=O)=O)cc3)n2)n1C(C)C
In short: as §1

[7] = compound: Cn1cc(-c2ccc3c(c2)CCN3C(=O)Cc2cccc(C(F)(F)F)c2)c2c(N)ncnc21
In short: as §1

[8] = compound: Cn1cc(-c2ccc3nnc(C(F)(F)c4ccc5ncccc5c4)n3n2)cn1
In short: as §1

[9] = compound: Cn1cncc1[C@@](N)(c1ccc(Cl)cc1)c1ccc2c(c1)c(-c1cccc(Cl)c1)cc(=O)n2C [tipifarnib]
In short: as §1

[10] = compound: FC(F)(F)c1ccc(/C=C/c2nc(COc3ccc(CCCCn4ccnn4)cc3)co2)cc1 [mubritinib]
In short: as §1

[11] = compound: NC(=O)Nc1cc(-c2cccc(F)c2)sc1C(=O)N[C@H]1CCCNC1
In short: as §1

[12] = compound: NC(=O)c1cnc(N[C@@H]2CCCC[C@@H]2N)nc1Nc1cccc(-n2nccn2)c1
In short: as §1

[13] = compound: NC1(c2ccc(-c3nc4ccn5c(=O)[nH]nc5c4cc3-c3ccccc3)cc2)CCC1
In short: as §1

[14] = compound: NCC(=O)Nc1ccc(-n2nc(C(F)(F)F)cc2-c2ccc3c(ccc4ccccc43)c2)cc1
In short: as §1

[15] = compound: Nc1ccccc1NC(=O)c1ccc(CNC(=O)OCc2cccnc2)cc1 [entinostat]
In short: as §1

[16] = compound: O=C(CCCCCCC(=O)Nc1ccccc1)NO [vorinostat]
In short: as §1

[17] = compound: O=C(CCCCCCNC(=O)c1cnc(N(c2ccccc2)c2ccccc2Cl)nc1)NO [citarinostat]
In short: as §1

[18] = compound: O=C(O)c1ccc2c(c1)nc(Nc1cccc(Cl)c1)c1ccncc12 [silmitasertib]
In short: as §1

[19] = compound: O=C1NC(=O)C(c2cnc3ccccn23)=C1c1cn2c3c(cc(F)cc13)CN(C(=O)N1CCCCC1)CC2
In short: as §1

[20] = compound: c1cc(OCCN2CCCCC2)cc(-c2n[nH]c3ccc(-c4nnc[nH]4)cc23)c1
In short: as §1

Sequence of UniProt O14773 (O14773 whole entry, looked up): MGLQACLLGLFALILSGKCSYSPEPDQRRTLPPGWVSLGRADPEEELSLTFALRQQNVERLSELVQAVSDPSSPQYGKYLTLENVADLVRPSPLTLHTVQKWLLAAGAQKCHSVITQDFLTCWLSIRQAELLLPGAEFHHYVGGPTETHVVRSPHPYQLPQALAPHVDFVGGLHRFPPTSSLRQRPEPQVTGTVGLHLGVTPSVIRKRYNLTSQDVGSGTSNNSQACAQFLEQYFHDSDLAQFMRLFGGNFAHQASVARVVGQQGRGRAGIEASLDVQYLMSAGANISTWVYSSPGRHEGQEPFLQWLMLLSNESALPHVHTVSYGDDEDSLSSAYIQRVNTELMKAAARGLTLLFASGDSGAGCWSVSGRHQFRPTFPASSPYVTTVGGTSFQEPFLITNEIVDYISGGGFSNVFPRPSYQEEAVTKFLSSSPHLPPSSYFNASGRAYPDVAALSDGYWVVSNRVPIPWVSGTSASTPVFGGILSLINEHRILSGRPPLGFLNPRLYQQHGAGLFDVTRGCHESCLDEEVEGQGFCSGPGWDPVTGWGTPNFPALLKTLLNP
Sequence of UniProt Q9NQW7 (Q9NQW7 whole entry, looked up): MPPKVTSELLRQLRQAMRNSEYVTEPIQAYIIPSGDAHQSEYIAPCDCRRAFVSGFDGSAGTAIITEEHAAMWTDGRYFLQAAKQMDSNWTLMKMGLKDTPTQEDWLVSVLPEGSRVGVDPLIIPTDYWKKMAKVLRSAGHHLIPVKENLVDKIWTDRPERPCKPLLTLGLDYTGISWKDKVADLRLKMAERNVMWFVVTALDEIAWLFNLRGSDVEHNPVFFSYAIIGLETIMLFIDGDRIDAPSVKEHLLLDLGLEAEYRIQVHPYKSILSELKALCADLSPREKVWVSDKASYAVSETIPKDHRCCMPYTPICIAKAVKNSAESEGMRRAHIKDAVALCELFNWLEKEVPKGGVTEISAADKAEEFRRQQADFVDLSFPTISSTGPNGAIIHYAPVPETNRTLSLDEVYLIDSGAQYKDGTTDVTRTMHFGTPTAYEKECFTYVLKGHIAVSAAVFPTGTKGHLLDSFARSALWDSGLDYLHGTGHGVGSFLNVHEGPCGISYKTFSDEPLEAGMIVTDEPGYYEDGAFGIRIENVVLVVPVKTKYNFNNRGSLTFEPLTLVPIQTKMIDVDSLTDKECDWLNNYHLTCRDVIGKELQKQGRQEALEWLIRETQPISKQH
Sequence of UniProt Q8NCE0 (Q8NCE0 whole entry, looked up): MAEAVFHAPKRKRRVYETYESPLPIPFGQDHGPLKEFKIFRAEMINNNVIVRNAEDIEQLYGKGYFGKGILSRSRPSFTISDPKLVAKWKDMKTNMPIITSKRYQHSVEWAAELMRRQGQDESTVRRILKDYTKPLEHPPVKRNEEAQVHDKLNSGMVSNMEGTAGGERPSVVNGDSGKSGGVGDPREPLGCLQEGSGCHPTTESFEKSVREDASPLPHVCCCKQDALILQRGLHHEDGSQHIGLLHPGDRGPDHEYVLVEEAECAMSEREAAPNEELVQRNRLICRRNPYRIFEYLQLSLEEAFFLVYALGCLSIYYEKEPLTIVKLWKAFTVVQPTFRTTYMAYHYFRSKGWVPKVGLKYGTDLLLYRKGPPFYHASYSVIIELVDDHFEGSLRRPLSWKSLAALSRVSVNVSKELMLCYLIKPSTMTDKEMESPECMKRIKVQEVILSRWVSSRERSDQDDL
Sequence of UniProt Q14139 (Q14139 whole entry, looked up): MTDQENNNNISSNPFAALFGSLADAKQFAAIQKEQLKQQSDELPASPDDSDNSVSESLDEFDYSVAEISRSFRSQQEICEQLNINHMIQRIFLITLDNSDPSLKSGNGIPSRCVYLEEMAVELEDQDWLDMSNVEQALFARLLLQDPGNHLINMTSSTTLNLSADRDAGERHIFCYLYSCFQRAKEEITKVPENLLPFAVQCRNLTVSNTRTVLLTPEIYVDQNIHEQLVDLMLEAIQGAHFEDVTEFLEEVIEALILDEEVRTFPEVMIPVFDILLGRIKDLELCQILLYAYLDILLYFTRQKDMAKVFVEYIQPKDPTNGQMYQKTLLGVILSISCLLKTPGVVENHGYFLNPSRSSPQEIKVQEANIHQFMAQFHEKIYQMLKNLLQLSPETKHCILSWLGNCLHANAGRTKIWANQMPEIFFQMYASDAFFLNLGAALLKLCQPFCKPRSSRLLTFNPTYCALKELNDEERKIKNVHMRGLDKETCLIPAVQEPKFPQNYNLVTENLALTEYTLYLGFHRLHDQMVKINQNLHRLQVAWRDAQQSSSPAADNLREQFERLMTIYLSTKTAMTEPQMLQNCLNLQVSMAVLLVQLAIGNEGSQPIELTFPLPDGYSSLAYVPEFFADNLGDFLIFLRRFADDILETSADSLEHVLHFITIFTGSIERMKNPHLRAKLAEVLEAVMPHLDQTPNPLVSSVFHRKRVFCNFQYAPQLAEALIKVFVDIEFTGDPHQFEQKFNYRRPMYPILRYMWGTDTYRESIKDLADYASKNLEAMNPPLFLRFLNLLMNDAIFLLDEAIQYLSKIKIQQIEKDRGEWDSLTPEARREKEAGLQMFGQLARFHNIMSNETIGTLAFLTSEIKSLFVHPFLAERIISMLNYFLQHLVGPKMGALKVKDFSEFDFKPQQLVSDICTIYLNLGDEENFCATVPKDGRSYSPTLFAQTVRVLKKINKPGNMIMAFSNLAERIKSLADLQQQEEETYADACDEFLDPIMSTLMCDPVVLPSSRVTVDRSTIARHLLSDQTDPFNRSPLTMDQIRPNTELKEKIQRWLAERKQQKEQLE
Sequence of UniProt O75717 (O75717 whole entry, looked up): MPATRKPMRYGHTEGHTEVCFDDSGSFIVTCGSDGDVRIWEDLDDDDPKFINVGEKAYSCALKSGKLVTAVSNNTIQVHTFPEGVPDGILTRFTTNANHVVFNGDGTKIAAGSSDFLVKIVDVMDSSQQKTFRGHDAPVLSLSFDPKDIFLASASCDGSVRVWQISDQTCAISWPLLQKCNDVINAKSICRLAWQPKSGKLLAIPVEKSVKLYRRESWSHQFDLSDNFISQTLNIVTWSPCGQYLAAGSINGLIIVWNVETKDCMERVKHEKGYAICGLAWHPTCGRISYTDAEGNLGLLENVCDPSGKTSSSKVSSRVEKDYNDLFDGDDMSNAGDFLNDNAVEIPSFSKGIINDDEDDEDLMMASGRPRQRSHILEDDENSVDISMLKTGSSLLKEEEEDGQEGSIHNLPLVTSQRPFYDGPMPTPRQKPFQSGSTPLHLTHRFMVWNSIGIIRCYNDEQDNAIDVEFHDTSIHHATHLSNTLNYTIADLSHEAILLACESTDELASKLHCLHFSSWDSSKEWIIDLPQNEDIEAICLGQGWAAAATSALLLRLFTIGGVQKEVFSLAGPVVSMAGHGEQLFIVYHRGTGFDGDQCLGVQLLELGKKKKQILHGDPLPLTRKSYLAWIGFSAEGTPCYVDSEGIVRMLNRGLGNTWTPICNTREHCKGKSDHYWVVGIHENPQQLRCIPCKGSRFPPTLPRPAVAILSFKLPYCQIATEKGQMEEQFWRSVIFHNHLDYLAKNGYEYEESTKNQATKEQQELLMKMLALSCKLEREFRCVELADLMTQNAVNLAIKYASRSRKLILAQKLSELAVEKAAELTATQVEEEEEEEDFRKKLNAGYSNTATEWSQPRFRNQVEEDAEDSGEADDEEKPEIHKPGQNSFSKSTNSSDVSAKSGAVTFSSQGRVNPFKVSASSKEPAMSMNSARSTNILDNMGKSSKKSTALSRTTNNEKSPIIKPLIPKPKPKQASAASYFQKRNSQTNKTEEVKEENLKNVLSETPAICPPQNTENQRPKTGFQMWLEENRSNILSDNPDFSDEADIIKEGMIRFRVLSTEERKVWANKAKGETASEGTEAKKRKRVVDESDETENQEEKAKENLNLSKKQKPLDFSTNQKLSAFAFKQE
Sequence of UniProt A0PJW6 (A0PJW6 whole entry, looked up): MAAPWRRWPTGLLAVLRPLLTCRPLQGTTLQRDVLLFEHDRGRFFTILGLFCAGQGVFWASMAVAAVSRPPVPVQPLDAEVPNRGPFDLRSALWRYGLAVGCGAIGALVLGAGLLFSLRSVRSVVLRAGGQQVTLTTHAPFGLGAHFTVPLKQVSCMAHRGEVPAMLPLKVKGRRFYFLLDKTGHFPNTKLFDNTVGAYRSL
Sequence of UniProt Q9H270 (Q9H270 whole entry, looked up): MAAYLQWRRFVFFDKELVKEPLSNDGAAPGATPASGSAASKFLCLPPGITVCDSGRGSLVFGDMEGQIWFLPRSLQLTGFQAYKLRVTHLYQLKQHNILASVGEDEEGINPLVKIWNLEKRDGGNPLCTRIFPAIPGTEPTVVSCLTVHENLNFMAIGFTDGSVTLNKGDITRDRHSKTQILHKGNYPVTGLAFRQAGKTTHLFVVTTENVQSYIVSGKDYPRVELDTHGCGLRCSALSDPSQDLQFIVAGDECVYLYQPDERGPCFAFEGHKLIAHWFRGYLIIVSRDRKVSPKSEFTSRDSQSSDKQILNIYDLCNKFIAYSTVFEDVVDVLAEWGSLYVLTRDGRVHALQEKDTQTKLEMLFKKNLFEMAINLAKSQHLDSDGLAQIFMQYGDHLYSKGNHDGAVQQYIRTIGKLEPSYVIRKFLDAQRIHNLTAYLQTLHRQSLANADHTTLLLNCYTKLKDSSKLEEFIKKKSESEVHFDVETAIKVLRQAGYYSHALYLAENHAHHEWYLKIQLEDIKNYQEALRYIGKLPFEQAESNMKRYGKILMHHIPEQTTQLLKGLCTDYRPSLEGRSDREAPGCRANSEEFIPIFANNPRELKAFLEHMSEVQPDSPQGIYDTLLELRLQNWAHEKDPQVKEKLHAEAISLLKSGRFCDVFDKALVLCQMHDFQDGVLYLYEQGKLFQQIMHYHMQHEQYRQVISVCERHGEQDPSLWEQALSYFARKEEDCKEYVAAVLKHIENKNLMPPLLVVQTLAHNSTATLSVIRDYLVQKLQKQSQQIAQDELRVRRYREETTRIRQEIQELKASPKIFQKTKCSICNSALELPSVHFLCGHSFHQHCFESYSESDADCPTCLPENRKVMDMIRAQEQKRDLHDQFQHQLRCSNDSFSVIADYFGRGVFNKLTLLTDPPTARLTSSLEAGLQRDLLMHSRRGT

Target	log2 fold change [1]	log2 fold change [2]	log2 fold change [3]	log2 fold change [4]	log2 fold change [5]	log2 fold change [6]	log2 fold change [7]	log2 fold change [8]	log2 fold change [9]	log2 fold change [10]	log2 fold change [11]	log2 fold change [12]	log2 fold change [13]	log2 fold change [14]	log2 fold change [15]	log2 fold change [16]	log2 fold change [17]	log2 fold change [18]	log2 fold change [19]	log2 fold change [20]
USO1 isoform 2 (UniProt O60763)	-0.055	0.036	-0.039	-0.024	-0.052	0.032	-0.017	-0.003	-0.068	0.032	-0.009	0	-0.101	-0.024	0.032	0.018	0.032	0.059	-0.035	-0.013
WDHD1 (UniProt O75717)	-0.009	0.008	-0.005	-0.12	-0.076	-0.021	0.03	0.022	-0.041	0.067	-0.037	-0.054	-0.156	-0.106	0.09	0.119	0.176	0.025	-0.107	-0.001
TRIP10 (UniProt Q15642)	-0.042	0.05	0.098	-0.017	-0.06	-0.021	0.045	0.024	-0.01	0.048	-0.003	-0.055	-0.129	-0.011	0.019	-0.063	0	0.046	-0.207	-0.014
TPP1 (UniProt O14773)	-0.48 (active)	0.007	0.008	-0.031	-0.051	0.022	-0.025	0	0.049	-0.001	-0.036	-0.037	-0.174	-0.08	0.036	0.031	0.035	-0.036	-0.014	-0.091
UBAP2L isoform 1 (UniProt Q14157)	-0.006	-0.043	0.013	-0.134	0.058	-0.056	0.064	0.034	0.076	0.07	0.071	0.076	-0.064	0.039	-0.043	0.041	-0.022	-0.031	-0.012	0.03
XPNPEP1 isoform 3 (UniProt Q9NQW7)	-0.047	-0.013	-0.036	0.014	-0.086	-0.028	0.084	0.039	-0.033	0.042	-0.04	-0.052	-0.126	-0.07	0.015	0.399 (active)	0.062	-0.037	-0.02	0.025
UGDH (UniProt O60701)	0.018	0.062	-0.045	-0.377 (active)	-0.043	-0.24	0.151	0.09	-0.034	0.202	-0.062	-0.124	-0.033	-0.095	0.064	-0.027	0.145	-0.102	-0.31 (active)	0
USP14 (UniProt P54578)	-0.03	0.012	-0.006	-0.026	-0.087	0.015	-0.001	-0.065	-0.067	0.029	-0.008	-0.006	-0.161	-0.057	0.025	-0.03	0.051	0.007	-0.029	0.005
TRIP10 isoform 2 (UniProt Q15642)	-0.019	0.026	0.005	-0.174	0.035	-0.162	-0.033	-0.135	-0.04	0.142	-0.067	0.057	-0.065	-0.849 (active)	-0.2	0.026	-0.11	-0.065	-0.052	0.008
WASHC2A (UniProt Q641Q2)	-0.078	-0.025	0.002	-0.039	0.022	-0.012	-0.088	0.035	0.052	0.004	-0.013	-0.012	-0.159	0.021	-0.038	0.024	-0.035	0.072	0.016	-0.056
VPS11 (UniProt Q9H270)	-0.033	0.006	-0.048	-0.006	-0.154	0.005	-0.016	-0.004	-0.093	0.027	-0.012	-0.053	-0.159	-0.028	0.015	0.145	0.065	0.025	0.024	0.084
TSEN2 (UniProt Q8NCE0)	0.008	0.032	-0.05	-0.112	-0.132	-0.034	0.05	-0.013	-0.005	-0.16	0.212	-0.008	-0.126	-0.024	0.052	-0.003	0.005	0.197	-0.015	0.008
WDR7 (UniProt Q9Y4E6)	-0.034	0.082	-0.089	-0.01	-0.058	-0.034	0.085	-0.084	0.058	-0.118	-0.227	-0.017	0.104	-0.019	0.008	0.036	-0.125	0.032	0.119	-0.088
UBE4A isoform 2 (UniProt Q14139)	0.01	0.065	-0.111	-0.162	-0.196	0.015	-0.183	-0.023	-0.092	0.021	-0.017	0.01	-0.136	0.001	0.146	0.133	0.059	0.117	0.026	-0.014
TMEM173 (UniProt Q86WV6)	0.007	0.019	-0.129	-0.013	-0.156	0.003	0.001	-0.046	0.021	0.066	0.002	-0.041	-0.078	-0.06	0.032	-0.09	-0.028	-0.041	0.035	0.006
TMEM223 (UniProt A0PJW6)	-0.156	-0.005	0.032	0.033	-0.052	-0.079	-0.025	0.038	0.013	0.044	-0.087	-0.14	-0.1	0.071	-0.02	0.096	-0.031	0.019	0.05	-0.036
